Measured values from ChEMBL document CHEMBL1961873, “Compounds: GSK PKIS; Assays: Nanosyn kinase panel” (2012).

What was measured:
[1] = molecular target: Sphingosine kinase 1 (Homo sapiens) (UniProt Q9NYA1); conditions: at 1 µM;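 also: mean SPHK1 inhibition value reported from the GSK PKIS kinase panel screen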
[2] = molecular target: T1, Sphingosine kinase 2 (Homo sapiens) (UniProt Q9NRA0); conditions: at 0.1 µM
T1 sequence (whole entry): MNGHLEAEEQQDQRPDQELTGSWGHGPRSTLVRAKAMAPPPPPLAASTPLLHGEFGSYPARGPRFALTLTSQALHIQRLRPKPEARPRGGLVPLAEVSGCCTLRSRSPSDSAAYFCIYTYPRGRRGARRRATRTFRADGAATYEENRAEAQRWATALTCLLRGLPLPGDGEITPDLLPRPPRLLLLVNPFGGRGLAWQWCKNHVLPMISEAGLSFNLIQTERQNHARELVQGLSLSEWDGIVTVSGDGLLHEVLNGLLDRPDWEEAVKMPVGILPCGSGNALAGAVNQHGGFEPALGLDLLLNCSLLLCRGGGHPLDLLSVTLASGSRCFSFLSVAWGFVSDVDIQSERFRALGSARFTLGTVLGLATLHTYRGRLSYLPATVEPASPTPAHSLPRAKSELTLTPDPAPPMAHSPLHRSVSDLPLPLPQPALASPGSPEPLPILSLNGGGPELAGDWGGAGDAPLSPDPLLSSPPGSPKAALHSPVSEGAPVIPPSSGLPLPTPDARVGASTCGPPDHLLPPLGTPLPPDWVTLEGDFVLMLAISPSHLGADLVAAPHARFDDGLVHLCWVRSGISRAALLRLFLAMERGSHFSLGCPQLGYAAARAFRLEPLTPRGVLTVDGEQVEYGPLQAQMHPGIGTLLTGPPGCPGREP

[3] = molecular target: T1, Sphingosine kinase 2 (Homo sapiens); conditions: at 1 µM
[4] = molecular target: Casein kinase II subunit alpha (Homo sapiens) (UniProt P68400); conditions: at 0.1 µM
Casein kinase II subunit alpha (Homo sapiens), sequence (P68400 whole entry, looked up): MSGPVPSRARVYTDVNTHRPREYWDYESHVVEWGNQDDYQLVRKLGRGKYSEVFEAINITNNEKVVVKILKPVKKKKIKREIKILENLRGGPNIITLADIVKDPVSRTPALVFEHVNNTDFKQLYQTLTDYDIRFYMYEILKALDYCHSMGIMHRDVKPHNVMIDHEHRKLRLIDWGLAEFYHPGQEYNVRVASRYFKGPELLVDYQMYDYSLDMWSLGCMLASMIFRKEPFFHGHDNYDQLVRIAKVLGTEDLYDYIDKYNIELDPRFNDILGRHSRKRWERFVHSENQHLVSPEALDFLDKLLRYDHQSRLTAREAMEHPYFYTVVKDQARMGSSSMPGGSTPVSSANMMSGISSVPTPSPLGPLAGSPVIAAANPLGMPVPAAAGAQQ

[5] = molecular target: Casein kinase II subunit alpha (Homo sapiens) (UniProt P68400); conditions: at 1 µM
[6] = molecular target: T2, Inhibitor of nuclear factor kappa-B kinase subunit alpha (Homo sapiens) (UniProt O15111); conditions: at 0.1 µM
T2 sequence (whole entry): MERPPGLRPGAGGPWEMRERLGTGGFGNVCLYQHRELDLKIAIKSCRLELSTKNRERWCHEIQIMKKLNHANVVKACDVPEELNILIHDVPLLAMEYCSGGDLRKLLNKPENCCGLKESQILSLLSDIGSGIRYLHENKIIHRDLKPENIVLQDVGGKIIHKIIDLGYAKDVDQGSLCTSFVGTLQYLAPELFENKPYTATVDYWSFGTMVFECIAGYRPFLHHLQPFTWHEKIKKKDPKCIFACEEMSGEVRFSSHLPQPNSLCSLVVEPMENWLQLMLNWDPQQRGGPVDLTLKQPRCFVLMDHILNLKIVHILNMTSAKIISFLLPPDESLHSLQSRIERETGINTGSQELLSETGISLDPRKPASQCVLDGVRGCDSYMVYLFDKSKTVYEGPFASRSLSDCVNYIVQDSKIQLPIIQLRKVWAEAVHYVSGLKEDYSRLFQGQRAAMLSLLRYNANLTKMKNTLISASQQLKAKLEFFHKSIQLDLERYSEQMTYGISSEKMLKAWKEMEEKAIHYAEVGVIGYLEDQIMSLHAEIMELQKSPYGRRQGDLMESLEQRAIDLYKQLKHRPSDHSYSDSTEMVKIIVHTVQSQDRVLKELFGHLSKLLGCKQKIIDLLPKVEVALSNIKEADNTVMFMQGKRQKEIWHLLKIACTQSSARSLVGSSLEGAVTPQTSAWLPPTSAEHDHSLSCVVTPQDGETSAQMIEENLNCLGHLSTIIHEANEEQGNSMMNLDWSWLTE

[7] = molecular target: T2, Inhibitor of nuclear factor kappa-B kinase subunit alpha (Homo sapiens); conditions: at 1 µM
[8] = molecular target: T3, Inhibitor of nuclear factor kappa-B kinase subunit beta (Homo sapiens) (UniProt O14920); conditions: at 0.1 µM
T3 sequence (whole entry): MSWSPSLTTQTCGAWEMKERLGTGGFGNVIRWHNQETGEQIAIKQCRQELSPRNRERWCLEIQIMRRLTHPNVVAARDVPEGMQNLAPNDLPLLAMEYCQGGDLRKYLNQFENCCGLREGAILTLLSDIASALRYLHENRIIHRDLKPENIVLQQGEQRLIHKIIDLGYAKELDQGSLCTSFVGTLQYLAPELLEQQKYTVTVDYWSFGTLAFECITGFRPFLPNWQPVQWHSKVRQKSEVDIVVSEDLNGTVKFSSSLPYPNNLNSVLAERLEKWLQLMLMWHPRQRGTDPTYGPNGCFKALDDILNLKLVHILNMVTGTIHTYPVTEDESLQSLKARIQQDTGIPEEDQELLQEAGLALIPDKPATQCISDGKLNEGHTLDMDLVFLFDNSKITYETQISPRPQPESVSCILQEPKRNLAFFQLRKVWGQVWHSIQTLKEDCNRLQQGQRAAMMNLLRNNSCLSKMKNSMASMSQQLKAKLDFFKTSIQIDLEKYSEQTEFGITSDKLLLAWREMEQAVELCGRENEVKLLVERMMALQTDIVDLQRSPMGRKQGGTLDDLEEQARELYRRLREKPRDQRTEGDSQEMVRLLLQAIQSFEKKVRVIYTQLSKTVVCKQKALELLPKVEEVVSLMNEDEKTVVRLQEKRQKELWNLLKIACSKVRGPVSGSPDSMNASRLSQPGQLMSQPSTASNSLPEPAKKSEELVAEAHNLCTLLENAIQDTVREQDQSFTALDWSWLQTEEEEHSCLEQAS

[9] = molecular target: T3, Inhibitor of nuclear factor kappa-B kinase subunit beta (Homo sapiens); conditions: at 1 µM
[10] = molecular target: T4, Inhibitor of nuclear factor kappa-B kinase subunit epsilon (Homo sapiens) (UniProt Q14164); conditions: at 0.1 µM
T4 sequence (whole entry): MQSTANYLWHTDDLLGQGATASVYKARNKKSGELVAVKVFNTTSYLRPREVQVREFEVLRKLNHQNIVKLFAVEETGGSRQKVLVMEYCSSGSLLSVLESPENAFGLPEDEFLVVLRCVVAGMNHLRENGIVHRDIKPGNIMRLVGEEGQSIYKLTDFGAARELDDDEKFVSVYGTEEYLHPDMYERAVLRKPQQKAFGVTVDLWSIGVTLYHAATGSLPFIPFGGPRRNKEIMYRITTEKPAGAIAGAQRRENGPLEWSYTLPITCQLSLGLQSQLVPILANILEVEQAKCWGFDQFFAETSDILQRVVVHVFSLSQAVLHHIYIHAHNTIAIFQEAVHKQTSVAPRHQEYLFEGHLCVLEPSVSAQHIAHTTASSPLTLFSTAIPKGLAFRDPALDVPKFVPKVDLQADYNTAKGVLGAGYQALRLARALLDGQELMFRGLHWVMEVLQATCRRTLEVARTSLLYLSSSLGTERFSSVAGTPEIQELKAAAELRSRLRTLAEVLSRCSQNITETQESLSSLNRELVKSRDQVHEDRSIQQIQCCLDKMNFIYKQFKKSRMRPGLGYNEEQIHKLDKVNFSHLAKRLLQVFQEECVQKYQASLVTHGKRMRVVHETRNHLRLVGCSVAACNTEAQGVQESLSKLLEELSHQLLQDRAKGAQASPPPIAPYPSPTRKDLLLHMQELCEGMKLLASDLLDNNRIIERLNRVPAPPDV

[11] = molecular target: T4, Inhibitor of nuclear factor kappa-B kinase subunit epsilon (Homo sapiens); conditions: at 1 µM
[12] = molecular target: T5, Serine/threonine-protein kinase Nek1 (Homo sapiens) (UniProt Q96PY6); conditions: at 0.1 µM
T5 sequence (whole entry): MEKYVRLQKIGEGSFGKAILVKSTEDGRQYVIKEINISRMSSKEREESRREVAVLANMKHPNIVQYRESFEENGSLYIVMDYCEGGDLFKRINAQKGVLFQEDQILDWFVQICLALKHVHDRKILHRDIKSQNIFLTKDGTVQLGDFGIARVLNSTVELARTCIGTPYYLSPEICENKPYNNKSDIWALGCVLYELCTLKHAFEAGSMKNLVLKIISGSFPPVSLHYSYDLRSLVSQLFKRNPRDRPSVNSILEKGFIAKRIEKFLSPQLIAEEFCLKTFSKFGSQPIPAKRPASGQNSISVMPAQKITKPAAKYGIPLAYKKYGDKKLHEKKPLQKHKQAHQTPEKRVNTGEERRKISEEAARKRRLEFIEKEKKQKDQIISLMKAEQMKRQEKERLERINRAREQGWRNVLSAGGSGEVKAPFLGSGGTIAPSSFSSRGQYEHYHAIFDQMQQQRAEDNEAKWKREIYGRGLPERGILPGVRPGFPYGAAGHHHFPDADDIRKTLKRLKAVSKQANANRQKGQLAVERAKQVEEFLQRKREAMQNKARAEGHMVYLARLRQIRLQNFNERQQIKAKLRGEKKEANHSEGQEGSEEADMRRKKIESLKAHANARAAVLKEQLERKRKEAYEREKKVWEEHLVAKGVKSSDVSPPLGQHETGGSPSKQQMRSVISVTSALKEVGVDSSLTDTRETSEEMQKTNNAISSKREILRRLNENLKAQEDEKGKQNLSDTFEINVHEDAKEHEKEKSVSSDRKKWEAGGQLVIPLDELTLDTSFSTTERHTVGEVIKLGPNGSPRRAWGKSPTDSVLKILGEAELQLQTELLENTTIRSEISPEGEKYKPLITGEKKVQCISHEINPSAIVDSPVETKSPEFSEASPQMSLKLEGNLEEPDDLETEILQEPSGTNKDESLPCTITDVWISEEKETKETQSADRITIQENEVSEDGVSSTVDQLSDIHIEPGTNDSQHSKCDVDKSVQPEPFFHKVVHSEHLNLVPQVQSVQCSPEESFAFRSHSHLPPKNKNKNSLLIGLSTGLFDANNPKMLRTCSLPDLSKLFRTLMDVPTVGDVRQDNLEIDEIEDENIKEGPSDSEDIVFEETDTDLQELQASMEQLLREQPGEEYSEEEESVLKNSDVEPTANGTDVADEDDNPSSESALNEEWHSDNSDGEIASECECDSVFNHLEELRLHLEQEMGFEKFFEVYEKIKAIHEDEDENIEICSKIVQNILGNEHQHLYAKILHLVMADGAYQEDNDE

[13] = molecular target: T5, Serine/threonine-protein kinase Nek1 (Homo sapiens); conditions: at 1 µM
[14] = molecular target: T6, Serine/threonine-protein kinase Nek2 (Homo sapiens) (UniProt P51955); conditions: at 0.1 µM
T6 sequence (whole entry): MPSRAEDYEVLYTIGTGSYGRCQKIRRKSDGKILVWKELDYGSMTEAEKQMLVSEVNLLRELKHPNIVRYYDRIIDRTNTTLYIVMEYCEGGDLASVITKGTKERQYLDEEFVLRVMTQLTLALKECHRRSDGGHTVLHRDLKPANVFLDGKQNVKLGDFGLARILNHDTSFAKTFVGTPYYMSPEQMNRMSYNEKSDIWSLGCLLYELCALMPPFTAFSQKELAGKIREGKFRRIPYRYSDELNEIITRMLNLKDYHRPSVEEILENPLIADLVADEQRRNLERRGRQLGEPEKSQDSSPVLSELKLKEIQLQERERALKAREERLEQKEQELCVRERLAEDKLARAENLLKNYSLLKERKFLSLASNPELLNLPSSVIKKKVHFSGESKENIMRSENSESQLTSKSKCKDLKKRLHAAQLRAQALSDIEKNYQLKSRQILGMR

[15] = molecular target: T6, Serine/threonine-protein kinase Nek2 (Homo sapiens); conditions: at 1 µM
[16] = molecular target: Serine/threonine-protein kinase Nek6 (Homo sapiens) (UniProt Q9HC98); conditions: at 0.1 µM
Serine/threonine-protein kinase Nek6 (Homo sapiens), sequence (Q9HC98 whole entry): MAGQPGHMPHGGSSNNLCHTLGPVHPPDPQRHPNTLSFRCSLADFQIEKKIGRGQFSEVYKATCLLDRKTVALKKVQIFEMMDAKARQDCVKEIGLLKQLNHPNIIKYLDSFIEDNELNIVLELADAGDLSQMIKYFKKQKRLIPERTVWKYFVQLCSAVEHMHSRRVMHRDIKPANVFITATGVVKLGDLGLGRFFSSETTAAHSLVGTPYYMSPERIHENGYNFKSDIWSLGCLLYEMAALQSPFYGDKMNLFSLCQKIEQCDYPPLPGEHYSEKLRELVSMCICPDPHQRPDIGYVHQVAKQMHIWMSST

[17] = molecular target: Serine/threonine-protein kinase Nek6 (Homo sapiens) (UniProt Q9HC98); conditions: at 1 µM
[18] = molecular target: Serine/threonine-protein kinase Nek7 (Homo sapiens) (UniProt Q8TDX7); conditions: at 0.1 µM
Serine/threonine-protein kinase Nek7 (Homo sapiens), sequence (Q8TDX7 whole entry, looked up): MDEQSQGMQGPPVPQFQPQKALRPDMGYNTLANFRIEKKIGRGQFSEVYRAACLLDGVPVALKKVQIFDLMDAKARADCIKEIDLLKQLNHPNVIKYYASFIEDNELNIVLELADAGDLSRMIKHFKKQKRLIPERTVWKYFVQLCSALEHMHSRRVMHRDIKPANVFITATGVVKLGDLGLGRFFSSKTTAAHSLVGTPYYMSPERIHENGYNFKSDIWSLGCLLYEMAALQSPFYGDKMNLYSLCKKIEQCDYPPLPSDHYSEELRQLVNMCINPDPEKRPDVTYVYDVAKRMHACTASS

[19] = molecular target: Serine/threonine-protein kinase Nek7 (Homo sapiens) (UniProt Q8TDX7); conditions: at 1 µM
[20] = molecular target: T7, Serine/threonine-protein kinase Nek9 (Homo sapiens) (UniProt Q8TD19); conditions: at 0.1 µM;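 also: reported value is the mean percent inhibition of NEK9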
T7 sequence (whole entry): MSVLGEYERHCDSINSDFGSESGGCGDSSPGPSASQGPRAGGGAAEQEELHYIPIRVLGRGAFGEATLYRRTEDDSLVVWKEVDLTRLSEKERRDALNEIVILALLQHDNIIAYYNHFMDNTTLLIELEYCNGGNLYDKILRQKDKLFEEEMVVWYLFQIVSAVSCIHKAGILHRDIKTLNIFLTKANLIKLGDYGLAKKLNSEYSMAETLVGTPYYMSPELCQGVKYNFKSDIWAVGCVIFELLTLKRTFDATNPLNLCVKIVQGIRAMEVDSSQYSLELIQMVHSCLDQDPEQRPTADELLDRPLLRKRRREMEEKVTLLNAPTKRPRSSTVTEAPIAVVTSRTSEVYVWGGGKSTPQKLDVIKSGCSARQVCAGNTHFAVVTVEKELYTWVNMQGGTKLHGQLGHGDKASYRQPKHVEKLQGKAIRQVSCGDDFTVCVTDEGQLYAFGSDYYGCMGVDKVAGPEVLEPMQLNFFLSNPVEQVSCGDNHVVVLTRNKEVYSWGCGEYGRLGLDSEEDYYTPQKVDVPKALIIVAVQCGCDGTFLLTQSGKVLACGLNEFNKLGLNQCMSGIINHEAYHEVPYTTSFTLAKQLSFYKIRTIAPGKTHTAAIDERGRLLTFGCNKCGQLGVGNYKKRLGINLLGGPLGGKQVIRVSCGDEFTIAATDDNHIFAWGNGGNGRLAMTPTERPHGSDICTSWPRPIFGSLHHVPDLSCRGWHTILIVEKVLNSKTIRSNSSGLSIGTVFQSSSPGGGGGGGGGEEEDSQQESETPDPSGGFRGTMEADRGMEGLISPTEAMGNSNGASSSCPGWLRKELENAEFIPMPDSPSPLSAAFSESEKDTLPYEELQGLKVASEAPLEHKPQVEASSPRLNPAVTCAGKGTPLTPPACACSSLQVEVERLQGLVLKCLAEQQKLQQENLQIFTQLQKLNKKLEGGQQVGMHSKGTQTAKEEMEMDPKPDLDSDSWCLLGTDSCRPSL

Sphingosine kinase 1 (Homo sapiens), sequence (Q9NYA1 whole entry): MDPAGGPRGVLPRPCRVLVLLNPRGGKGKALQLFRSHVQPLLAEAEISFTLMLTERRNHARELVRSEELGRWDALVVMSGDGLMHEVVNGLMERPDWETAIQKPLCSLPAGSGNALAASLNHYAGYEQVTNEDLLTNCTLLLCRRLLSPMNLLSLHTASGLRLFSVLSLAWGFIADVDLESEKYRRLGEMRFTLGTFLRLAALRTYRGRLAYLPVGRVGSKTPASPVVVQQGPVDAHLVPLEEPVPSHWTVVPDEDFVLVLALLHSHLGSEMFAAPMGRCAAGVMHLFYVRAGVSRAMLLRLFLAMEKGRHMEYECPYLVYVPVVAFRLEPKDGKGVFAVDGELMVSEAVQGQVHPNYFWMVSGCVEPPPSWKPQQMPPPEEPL

Cc1ccc(O)cc1Nc1ccnc2ccc(S(C)(=O)=O)cc12
inhibition [1]: -1.32%
inhibition [2]: 1.04%
inhibition [3]: 1.77%
inhibition [4]: 3.63%
inhibition [5]: 8.35%
inhibition [6]: 5.42%
inhibition [7]: 9.92%
inhibition [8]: 6.57%
inhibition [9]: 8.43%
inhibition [10]: 6.64%
inhibition [11]: 6.97%
inhibition [12]: 2.87%
inhibition [13]: 5.3%
inhibition [14]: 5.76%
inhibition [15]: 4.61%
inhibition [16]: 1.23%
inhibition [17]: 4.89%
inhibition [18]: 5.32%
inhibition [19]: 4.35%
inhibition [20]: 4.3%
